Source: PMC7862700, “An all-to-all approach to the identification of sequence-specific readers for epigenetic DNA modifications on cytosine”

Tests used:
Assay in all cases: DAPPL (digital affinity profiling via proximity ligation, sequencing); 10 mM Tris-HCl pH 7.5, 50 mM NaCl, 1 mM DTT, 4% glycerol, room temperature, 30 min; GST-TFs on glutathione beads, 16-mer random dsDNA library, 0.1% formaldehyde crosslink after washing; high values mean tight binding
[1] = target: T1, FEV (Homo sapiens, UniProt Q99581 1-238); settings: protein: recombinant; tags: N-terminal GST; dsDNA, one strand shown
T1 sequence: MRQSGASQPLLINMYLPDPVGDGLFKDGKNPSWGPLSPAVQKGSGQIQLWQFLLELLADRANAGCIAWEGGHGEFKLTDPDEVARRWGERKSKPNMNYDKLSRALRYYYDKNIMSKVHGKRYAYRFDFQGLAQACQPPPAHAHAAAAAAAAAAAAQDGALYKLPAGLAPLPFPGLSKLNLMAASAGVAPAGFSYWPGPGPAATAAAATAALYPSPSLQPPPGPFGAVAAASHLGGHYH
In short: (§1)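 Pools of DNA-barcoded human transcription factors, expressed in yeast as GST fusions on glutathione beads and combined with a tag-only sample, were incubated with 200 nmole of a 16-mer random double-stranded DNA library. Incubation took 30 min at room temperature in Tris/NaCl/DTT/glycerol buffer and was followed by washing, 0.1% formaldehyde crosslinking, proximity ligation (BsaI/T4 ligase, 1 h, 37 °C), PCR amplification and sequencing on an Illumina NextSeq500. Binding signal is the ratio of a hexamer's read frequency for a factor to its frequency for the tag-only sample.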

[2] = target: ETV5 (Homo sapiens, UniProt P41161 1-510); settings: protein: recombinant; tags: N-terminal GST; dsDNA, one strand shown
In short: as §1

[3] = target: HSF1 (Homo sapiens, UniProt Q00613 1-529); settings: protein: recombinant; tags: N-terminal GST; chain copies: 3; dsDNA, one strand shown
In short: as §1

[4] = target: T2, SPIC (Homo sapiens, UniProt Q8N5J4 1-248); settings: protein: recombinant; tags: N-terminal GST; dsDNA, one strand shown
T2 sequence: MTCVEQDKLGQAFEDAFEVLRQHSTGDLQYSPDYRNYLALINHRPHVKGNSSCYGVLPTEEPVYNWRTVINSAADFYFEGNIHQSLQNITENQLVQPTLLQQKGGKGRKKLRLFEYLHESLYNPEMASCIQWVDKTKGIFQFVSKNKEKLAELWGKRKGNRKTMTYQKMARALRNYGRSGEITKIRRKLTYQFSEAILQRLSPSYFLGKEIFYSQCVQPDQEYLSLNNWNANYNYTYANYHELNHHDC
In short: as §1

[5] = target: ELF4 (Homo sapiens, UniProt Q99607 1-663); settings: protein: recombinant; tags: N-terminal GST; dsDNA, one strand shown
In short: as §1

[6] = target: T3, ELK4 (Homo sapiens, UniProt P28324-2 1-405); settings: protein: recombinant; tags: N-terminal GST; dsDNA, one strand shown
T3 sequence: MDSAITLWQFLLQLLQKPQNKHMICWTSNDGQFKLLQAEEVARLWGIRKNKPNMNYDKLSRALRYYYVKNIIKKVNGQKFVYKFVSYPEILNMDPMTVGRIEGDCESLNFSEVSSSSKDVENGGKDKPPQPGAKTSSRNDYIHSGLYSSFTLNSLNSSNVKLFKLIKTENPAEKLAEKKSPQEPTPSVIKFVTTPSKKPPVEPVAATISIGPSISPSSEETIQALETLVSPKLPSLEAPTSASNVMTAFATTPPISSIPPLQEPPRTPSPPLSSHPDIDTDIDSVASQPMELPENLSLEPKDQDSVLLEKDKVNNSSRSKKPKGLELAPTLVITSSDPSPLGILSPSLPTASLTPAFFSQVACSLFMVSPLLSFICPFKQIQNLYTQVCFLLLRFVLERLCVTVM
In short: as §1

[7] = target: T4, ETV2 (Homo sapiens, UniProt O00321 1-342); settings: protein: recombinant; tags: N-terminal GST; dsDNA, one strand shown
T4 sequence: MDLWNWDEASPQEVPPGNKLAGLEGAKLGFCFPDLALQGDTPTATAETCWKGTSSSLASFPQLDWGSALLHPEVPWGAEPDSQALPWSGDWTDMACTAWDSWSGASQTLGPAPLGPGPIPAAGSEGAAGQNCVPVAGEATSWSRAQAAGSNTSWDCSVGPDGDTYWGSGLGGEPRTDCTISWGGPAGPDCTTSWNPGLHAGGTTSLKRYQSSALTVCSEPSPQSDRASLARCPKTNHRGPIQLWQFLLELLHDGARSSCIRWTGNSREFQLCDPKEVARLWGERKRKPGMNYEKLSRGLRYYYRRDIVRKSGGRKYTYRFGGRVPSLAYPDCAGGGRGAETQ
In short: as §1

[8] = target: T5, ELF3 (Homo sapiens, UniProt P78545 1-371); settings: protein: recombinant; tags: N-terminal GST; dsDNA, one strand shown
T5 sequence: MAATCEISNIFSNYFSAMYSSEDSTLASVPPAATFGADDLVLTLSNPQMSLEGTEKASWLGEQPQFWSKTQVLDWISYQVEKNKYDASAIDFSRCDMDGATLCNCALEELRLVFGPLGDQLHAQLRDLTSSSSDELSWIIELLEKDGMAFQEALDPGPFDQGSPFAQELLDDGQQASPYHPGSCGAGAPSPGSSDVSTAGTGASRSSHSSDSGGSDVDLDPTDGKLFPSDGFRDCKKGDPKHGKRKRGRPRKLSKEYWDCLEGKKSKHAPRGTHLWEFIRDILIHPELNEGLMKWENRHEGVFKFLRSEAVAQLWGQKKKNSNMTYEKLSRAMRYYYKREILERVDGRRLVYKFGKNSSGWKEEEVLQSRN
In short: as §1

[9] = target: CRX (Homo sapiens, UniProt O43186 1-299); settings: protein: recombinant; tags: N-terminal GST; dsDNA, one strand shown
In short: as §1

[10] = target: ETV1 (Homo sapiens, UniProt P50549 1-477); settings: protein: recombinant; tags: N-terminal GST; dsDNA, one strand shown
In short: as §1

ETV1, sequence (P50549 whole entry): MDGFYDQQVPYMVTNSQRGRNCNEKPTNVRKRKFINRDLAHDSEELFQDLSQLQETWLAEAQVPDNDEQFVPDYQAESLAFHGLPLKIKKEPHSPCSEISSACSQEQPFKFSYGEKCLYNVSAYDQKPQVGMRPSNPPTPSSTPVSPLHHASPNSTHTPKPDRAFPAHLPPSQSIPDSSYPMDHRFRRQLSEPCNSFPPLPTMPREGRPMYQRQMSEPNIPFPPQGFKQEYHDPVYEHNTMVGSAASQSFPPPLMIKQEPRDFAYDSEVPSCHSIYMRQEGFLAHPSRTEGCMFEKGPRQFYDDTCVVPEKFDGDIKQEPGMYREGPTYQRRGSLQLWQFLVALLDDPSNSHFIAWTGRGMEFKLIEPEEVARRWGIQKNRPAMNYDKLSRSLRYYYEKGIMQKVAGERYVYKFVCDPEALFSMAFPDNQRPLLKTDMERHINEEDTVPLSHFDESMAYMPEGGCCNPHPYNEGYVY
CRX, sequence (O43186 whole entry): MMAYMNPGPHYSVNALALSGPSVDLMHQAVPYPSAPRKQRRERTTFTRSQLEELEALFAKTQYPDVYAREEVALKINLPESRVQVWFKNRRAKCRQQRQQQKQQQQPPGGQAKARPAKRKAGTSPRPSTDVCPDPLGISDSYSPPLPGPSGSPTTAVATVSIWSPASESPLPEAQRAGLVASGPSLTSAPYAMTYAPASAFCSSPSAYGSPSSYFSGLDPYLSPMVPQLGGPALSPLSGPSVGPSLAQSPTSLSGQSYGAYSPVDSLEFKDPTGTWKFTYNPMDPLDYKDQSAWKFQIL
ETV5, sequence (P41161 whole entry): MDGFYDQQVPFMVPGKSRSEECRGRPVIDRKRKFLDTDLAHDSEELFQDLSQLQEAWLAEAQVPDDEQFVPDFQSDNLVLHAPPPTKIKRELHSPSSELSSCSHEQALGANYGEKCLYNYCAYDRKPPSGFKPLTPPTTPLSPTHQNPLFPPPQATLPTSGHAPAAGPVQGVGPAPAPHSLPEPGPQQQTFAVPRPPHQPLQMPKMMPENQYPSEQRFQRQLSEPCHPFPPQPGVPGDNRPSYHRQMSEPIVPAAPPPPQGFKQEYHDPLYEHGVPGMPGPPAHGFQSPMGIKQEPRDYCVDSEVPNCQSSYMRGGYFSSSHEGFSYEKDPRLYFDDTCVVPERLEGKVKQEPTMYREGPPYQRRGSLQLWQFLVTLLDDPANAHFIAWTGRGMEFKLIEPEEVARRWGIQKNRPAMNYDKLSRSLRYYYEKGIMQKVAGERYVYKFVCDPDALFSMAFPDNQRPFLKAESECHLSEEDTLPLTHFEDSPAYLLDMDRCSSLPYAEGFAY
HSF1, sequence (Q00613 whole entry): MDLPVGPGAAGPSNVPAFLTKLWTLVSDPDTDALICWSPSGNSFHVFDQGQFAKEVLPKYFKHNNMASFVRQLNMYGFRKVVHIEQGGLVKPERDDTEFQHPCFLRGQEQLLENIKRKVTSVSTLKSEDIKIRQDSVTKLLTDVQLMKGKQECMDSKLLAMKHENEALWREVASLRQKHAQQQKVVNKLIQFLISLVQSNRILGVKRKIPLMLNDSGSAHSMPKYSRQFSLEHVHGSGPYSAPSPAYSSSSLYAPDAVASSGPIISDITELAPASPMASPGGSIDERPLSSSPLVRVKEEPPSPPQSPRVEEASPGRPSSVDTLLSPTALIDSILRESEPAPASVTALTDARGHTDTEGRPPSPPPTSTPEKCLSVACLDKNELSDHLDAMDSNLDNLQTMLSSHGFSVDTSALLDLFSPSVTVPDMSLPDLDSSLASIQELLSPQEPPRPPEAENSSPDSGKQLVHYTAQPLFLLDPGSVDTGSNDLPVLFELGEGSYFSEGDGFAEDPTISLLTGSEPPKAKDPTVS
ELF4, sequence (Q99607 whole entry): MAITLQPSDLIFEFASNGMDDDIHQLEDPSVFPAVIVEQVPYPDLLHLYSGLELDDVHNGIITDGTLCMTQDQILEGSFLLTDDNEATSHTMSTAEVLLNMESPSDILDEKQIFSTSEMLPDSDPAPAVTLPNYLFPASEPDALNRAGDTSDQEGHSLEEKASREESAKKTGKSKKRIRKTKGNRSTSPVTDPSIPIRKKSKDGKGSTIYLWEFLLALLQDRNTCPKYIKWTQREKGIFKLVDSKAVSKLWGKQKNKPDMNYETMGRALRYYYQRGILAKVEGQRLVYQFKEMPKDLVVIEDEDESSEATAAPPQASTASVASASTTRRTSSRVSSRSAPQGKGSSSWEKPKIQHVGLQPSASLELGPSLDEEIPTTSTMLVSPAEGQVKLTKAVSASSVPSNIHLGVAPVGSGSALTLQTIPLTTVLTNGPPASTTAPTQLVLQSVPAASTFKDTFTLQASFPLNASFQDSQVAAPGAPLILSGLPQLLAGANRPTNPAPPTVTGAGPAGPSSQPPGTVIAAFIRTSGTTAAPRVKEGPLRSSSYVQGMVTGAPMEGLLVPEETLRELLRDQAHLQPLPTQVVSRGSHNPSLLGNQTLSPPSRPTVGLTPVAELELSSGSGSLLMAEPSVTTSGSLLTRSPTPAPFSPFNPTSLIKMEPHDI

TTACTC was tested, and the binding signal [1] was 1.21 fold enrichment (6-mer frequency, TF over GST control), the binding signal [2] was 1.24 fold enrichment (6-mer frequency, TF over GST control) and the binding signal [3] was 1.49 fold enrichment (6-mer frequency, TF over GST control). For the same sequence, the binding signal [4] was 1.24 fold enrichment (6-mer frequency, TF over GST control), the binding signal [5] was 1.29 fold enrichment (6-mer frequency, TF over GST control) and the binding signal [6] was 1.34 fold enrichment (6-mer frequency, TF over GST control). The binding signal [7] was 1.37 fold enrichment (6-mer frequency, TF over GST control), the binding signal [8] was 1.43 fold enrichment (6-mer frequency, TF over GST control) and the binding signal [9] was 1.91 fold enrichment (6-mer frequency, TF over GST control). The binding signal [10] was 1.32 fold enrichment (6-mer frequency, TF over GST control).
CTCCCA was tested, and the binding signal [1] was 1.39 fold enrichment (6-mer frequency, TF over GST control), the binding signal [2] was 1.37 fold enrichment (6-mer frequency, TF over GST control) and the binding signal [3] was 1.17 fold enrichment (6-mer frequency, TF over GST control). The binding signal [4] was 1.38 fold enrichment (6-mer frequency, TF over GST control), the binding signal [5] was 1.4 fold enrichment (6-mer frequency, TF over GST control) and the binding signal [6] was 1.44 fold enrichment (6-mer frequency, TF over GST control). The binding signal [7] was 1.08 fold enrichment (6-mer frequency, TF over GST control), the binding signal [8] was 1.36 fold enrichment (6-mer frequency, TF over GST control) and the binding signal [9] was 1.19 fold enrichment (6-mer frequency, TF over GST control). The binding signal [10] was 1.32 fold enrichment (6-mer frequency, TF over GST control).
In the case of ATACCT, the binding signal [1] is reported as 1.04 fold enrichment (6-mer frequency, TF over GST control), the binding signal [2] is reported as 1.01 fold enrichment (6-mer frequency, TF over GST control) and the binding signal [3] is reported as 1.01 fold enrichment (6-mer frequency, TF over GST control). The binding signal [4] was 1.11 fold enrichment (6-mer frequency, TF over GST control), the binding signal [5] was 1.1 fold enrichment (6-mer frequency, TF over GST control) and the binding signal [6] was 1.1 fold enrichment (6-mer frequency, TF over GST control). The binding signal [7] was 1.09 fold enrichment (6-mer frequency, TF over GST control), the binding signal [8] was 1.08 fold enrichment (6-mer frequency, TF over GST control) and the binding signal [9] was 1.12 fold enrichment (6-mer frequency, TF over GST control). For the same sequence, the binding signal [10] was 1.15 fold enrichment (6-mer frequency, TF over GST control).
In the case of TCGCTA, the binding signal [1] is reported as 1.08 fold enrichment (6-mer frequency, TF over GST control), the binding signal [2] is reported as 1.07 fold enrichment (6-mer frequency, TF over GST control) and the binding signal [3] is reported as 1.15 fold enrichment (6-mer frequency, TF over GST control). For the same sequence, the binding signal [4] was 1.06 fold enrichment (6-mer frequency, TF over GST control), the binding signal [5] was 1.11 fold enrichment (6-mer frequency, TF over GST control) and the binding signal [6] was 1.16 fold enrichment (6-mer frequency, TF over GST control). For the same sequence, the binding signal [7] was 1.24 fold enrichment (6-mer frequency, TF over GST control), the binding signal [8] was 1.03 fold enrichment (6-mer frequency, TF over GST control) and the binding signal [9] was 1.12 fold enrichment (6-mer frequency, TF over GST control). For the same sequence, the binding signal [10] was 1.08 fold enrichment (6-mer frequency, TF over GST control).
For TTAACG, the binding signal [1] was 1.13 fold enrichment (6-mer frequency, TF over GST control), the binding signal [2] was 1.22 fold enrichment (6-mer frequency, TF over GST control) and the binding signal [3] was 1.73 fold enrichment (6-mer frequency, TF over GST control). For the same sequence, the binding signal [4] was 1.11 fold enrichment (6-mer frequency, TF over GST control), the binding signal [5] was 1.15 fold enrichment (6-mer frequency, TF over GST control) and the binding signal [6] was 1.17 fold enrichment (6-mer frequency, TF over GST control). For the same sequence, the binding signal [7] was 1.17 fold enrichment (6-mer frequency, TF over GST control), the binding signal [8] was 1.27 fold enrichment (6-mer frequency, TF over GST control) and the binding signal [9] was 2.66 fold enrichment (6-mer frequency, TF over GST control). For the same sequence, the binding signal [10] was 1.19 fold enrichment (6-mer frequency, TF over GST control).
In the case of ATAACT, the binding signal [1] is reported as 1.22 fold enrichment (6-mer frequency, TF over GST control), the binding signal [2] is reported as 1.29 fold enrichment (6-mer frequency, TF over GST control) and the binding signal [3] is reported as 1.15 fold enrichment (6-mer frequency, TF over GST control). The binding signal [4] was 1.28 fold enrichment (6-mer frequency, TF over GST control), the binding signal [5] was 1.25 fold enrichment (6-mer frequency, TF over GST control) and the binding signal [6] was 1.22 fold enrichment (6-mer frequency, TF over GST control). The binding signal [7] was 1.39 fold enrichment (6-mer frequency, TF over GST control), the binding signal [8] was 1.24 fold enrichment (6-mer frequency, TF over GST control) and the binding signal [9] was 1.29 fold enrichment (6-mer frequency, TF over GST control). For the same sequence, the binding signal [10] was 1.16 fold enrichment (6-mer frequency, TF over GST control).
In the case of TTGTTA, the binding signal [1] is reported as 1.3 fold enrichment (6-mer frequency, TF over GST control), the binding signal [2] is reported as 1.31 fold enrichment (6-mer frequency, TF over GST control) and the binding signal [3] is reported as 1.34 fold enrichment (6-mer frequency, TF over GST control). For the same sequence, the binding signal [4] was 1.31 fold enrichment (6-mer frequency, TF over GST control), the binding signal [5] was 1.32 fold enrichment (6-mer frequency, TF over GST control) and the binding signal [6] was 1.47 fold enrichment (6-mer frequency, TF over GST control). The binding signal [7] was 1.35 fold enrichment (6-mer frequency, TF over GST control), the binding signal [8] was 1.08 fold enrichment (6-mer frequency, TF over GST control) and the binding signal [9] was 1.61 fold enrichment (6-mer frequency, TF over GST control). For the same sequence, the binding signal [10] was 1.35 fold enrichment (6-mer frequency, TF over GST control).
